High-throughput results (PubChem)
BioA inh: blocks M. tuberculosis BioA enzyme activity; purified M. tuberculosis BioA enzyme, plate reader; inhibition, % at 9.99 µM; hit rate 0.096% among 360,000; AID 602481; in the data active means inhibition above about 40%
GDH-TPI inh: counter-screen for M. tuberculosis FBA inhibitors: GDH-TPI coupled enzymes | AID 588335 | inhibition, % at 4.8 µM | hit rate 1.2% among 360,000 | GDH-TPI coupled enzyme counterscreen, NADH absorbance; in the data active means inhibition above about 30%
BH1578 lux ind: induces V. cholerae light production without autoinducers. V. cholerae BH1578 lux reporter, luminescence, 6 h. activation, % at 18.7 µM. AID 588436. hit rate 0.16% among 350,000; in the data active means activation mostly above about 9.7%, no sharp cut-off
Mtb FBA inh: inhibitors of M. tuberculosis fructose-bisphosphate aldolase; purified M. tuberculosis FBA, fluorescence read-out; P9WQA3; hit rate 2.3% among 360,000; AID 588726; inhibition, % at 1 µM; in the data active means inhibition above about 27%
Target sequence (P9WQA3 whole entry, looked up): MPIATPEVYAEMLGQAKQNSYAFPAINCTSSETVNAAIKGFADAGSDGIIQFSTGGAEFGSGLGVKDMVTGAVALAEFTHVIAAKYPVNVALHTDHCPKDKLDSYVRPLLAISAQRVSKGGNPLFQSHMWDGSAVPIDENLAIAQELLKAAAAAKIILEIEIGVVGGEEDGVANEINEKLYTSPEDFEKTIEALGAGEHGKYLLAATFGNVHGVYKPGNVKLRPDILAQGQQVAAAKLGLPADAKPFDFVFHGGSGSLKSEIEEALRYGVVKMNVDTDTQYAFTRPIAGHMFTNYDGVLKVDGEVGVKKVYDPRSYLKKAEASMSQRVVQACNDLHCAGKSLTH
A number is an active result; n = inactive; x = not tested or not shown; + = active, no number. Only some compounds are listed: those with a hit (about 3% of all), similar ones and a draw of the others.

SMILES	BioA inh	GDH-TPI inh	BH1578 lux ind	Mtb FBA inh
CC(=O)COc1ccc2cc(-c3ccccc3)c(=O)oc2c1	n	40.1	n	+
COc1cccc(-c2c(C(=O)N/N=C(\C)c3cccs3)nnn2-c2nonc2N)c1	n	30.8	n	n
CCOCCCNC(=O)C(NC(=O)c1ccccc1O)c1ccc(Cl)cc1 (centres undefined)	n	n	n	52
CCCCn1c(=NC(C)=O)c(C#N)cc2c(=O)n3cccc(C)c3nc21	n	n	n	102.4
Cc1nc2ccccn2c1C(=O)N/N=C/c1ccccc1	n	n	n	n
C[C@@H]1CCCCO[C@H](CN(C)C)[C@@H](C)CN([C@H](C)CO)C(=O)c2cc(NS(=O)(=O)c3cn(C)cn3)ccc2O1	n	x	x	x
CCOC(=O)c1c(NC(=O)COC(=O)c2ccccn2)sc(C(=O)N(C)C)c1C	n	n	n	n
CC(C)n1c(=NC(=O)c2ccco2)c(C#N)cc2c(=O)n3ccccc3cc21	n	n	n	+
CCCC#Cc1ccc2c(c1)O[C@H](CN(C)CC1CCOCC1)[C@H](C)CN([C@@H](C)CO)S2(=O)=O	n	x	x	x
Cc1cc(NCCCN2CCOCC2)n2c(nc3ccccc32)c1C#N	n	n	n	+
Cc1cc(OC(=O)c2ccco2)c2c(C)cc(=O)oc2c1	x	n	n	n
O=c1c([N+](=O)[O-])c(NCCN2CCCCCC2)c2ccccc2n1-c1ccccc1	x	n	n	n
CCN(Cc1cc(=O)oc2cc(C)ccc12)c1ccccc1	n	n	n	n
Cc1ccccc1/C=N/NC(=O)c1sccc1C	n	n	n	n
CCOC(=O)c1oc2cc(OCC(N)=O)ccc2c(=O)c1-c1ccc(OC)c(OC)c1	n	n	n	n
O=C(Nc1cccc(-c2ccc(N3CCOCC3)nn2)c1)c1ccc(Cl)cc1	n	n	n	n
COc1ccc(Nc2cc(C)nc3ccc(OC)cc23)cc1	n	34	n	n
COCC#Cc1cnc2c(c1)C(=O)N([C@@H](C)CO)C[C@H](C)[C@H](CN(C)C(=O)CCN1CCCCC1)O2	n	x	x	x
O=C1OCCN1C(=O)[C@H]1[C@H](c2ccccc2)C(c2cccc(Cl)c2)=NN1c1ccc(Br)cc1	n	n	n	54
CCOC(=O)C1=C(N)N2C(=O)CSC2=C(C(=O)OC)C1	n	n	60	n
CCOc1ccc(-c2cc(C(=O)NCCCn3ccnc3)c3cc(Br)ccc3n2)cc1	n	n	n	n
CCOC(=O)Cc1c(C)c2c(O)cc(O)cc2oc1=O	n	n	n	121
Cc1noc(/C=C/N(C)C)c1S(=O)(=O)N1CCCC(C(=O)NCc2ccccc2Cl)C1 (centres undefined)	n	32	n	n
C[C@@H]1CN([C@H](C)CO)S(=O)(=O)c2ccc(-c3cncnc3)cc2O[C@H]1CN(C)C	n	x	x	x
COc1cc(C(=O)NCCCNc2nc3c(C)cc(C)cc3cc2C#N)cc(OC)c1OC	x	n	n	n
SMILES	BioA inh	GDH-TPI inh	BH1578 lux ind	Mtb FBA inh
Cc1cc(=O)oc2c(CN3CCCC3)c(O)ccc12	n	n	n	+
COC(=O)C(C)SC1=N/C(=C/c2ccc(-n3cncn3)cc2)C(=O)N1 (centres undefined)	n	43	n	n
Cc1ccc(/C=C/c2nnc(-c3cccs3)o2)cc1	n	n	n	n
Cc1ccccc1-n1sc2cc(F)ccc2c1=O	n	n	n	n
C[C@H]1CN([C@@H](C)CO)S(=O)(=O)c2ccc(C#CC(C)(C)O)cc2O[C@@H]1CN(C)C(=O)C1CCCCC1	n	x	x	x
O=C1Nc2ccc([N+](=O)[O-])cc2C1(O)N1CCCCCC1 (centres undefined)	n	33	n	n
COc1ccc(C#Cc2c(-c3ccccc3)n(C)c3ccccc23)cc1	n	n	n	n
Cn1c(=O)n(C)c2cc(/C=C(/C#N)C(=O)NCc3ccco3)ccc21	x	n	n	n
Cc1cc(N2CCOCC2)nc2ccc(NC(=O)C3CCC(C)CC3)cc12 (centres undefined)	n	n	n	n
Cc1cc(=O)oc2c(CN3CCN(CCO)CC3)c(O)ccc12	n	n	n	+
O=S(=O)(N[C@H]1CC[C@@H](CCn2cc(C3(O)CCCC3)nn2)O[C@H]1CO)c1ccc(F)cc1	n	x	x	x
CCCS(=O)(=O)N1CCCC(C(=O)NCCCN(Cc2ccccc2)C(C)C)C1 (centres undefined)	n	n	n	n
COc1ccc(C(=O)/C=C/NCc2ccc(F)cc2)cc1OC	n	33.8	n	n
COc1ccc(CNC(=O)C[C@H]2C=C[C@@H](NC(=O)CN(C)C)[C@@H](CO)O2)cc1	n	x	x	x
O=C(N/N=C/C(Cl)=C/c1ccc([N+](=O)[O-])cc1)C(=O)Nc1cccc(C(=O)O)c1	n	37.1	n	n
CCN1CCN(c2ncc(C(=O)Nc3ccccc3C(=O)OC)c3ccccc23)CC1	n	31.2	n	n
Cc1cc(=O)oc2c3c(cc(OCC(=O)NCC(=O)N[C@H](C(=O)O)C(C)C)c12)OC(C)(C)CC3	n	n	n	+
CC(=O)Oc1ccc2c(=O)c(-c3ccccc3)coc2c1	x	n	n	n
COc1cc(-c2nc3ccccn3c2NCC2CCCO2)ccc1O (centres undefined)	n	n	n	n
Clc1cccc(Cl)c1/C=C/c1nc2ccccc2[nH]1	n	n	n	138
C[C@H]1CN([C@@H](C)CO)C(=O)c2cc(NC(=O)CCCN(C)C)ccc2O[C@@H]1CN(C)Cc1ccccc1	n	x	x	x
Cc1cc(=O)[nH]c2cc(O)ccc12	n	n	n	+
CN(C)c1ccc(C=c2c3cc([N+](=O)[O-])ccc3n3c2cc(-c2ccccc2)[n+]3C)cc1	x	41.7	x	n
O=c1cc(O)c2ccc(O)cc2o1	n	n	n	n
CC[C@H](C)[C@H](NC(=O)CNC(=O)COc1cc2c(c3oc(=O)cc(C)c13)CCC(C)(C)O2)C(=O)O	n	n	n	+
SMILES	BioA inh	GDH-TPI inh	BH1578 lux ind	Mtb FBA inh
CC(=O)c1cccc(Nc2cc(C)nc3ccccc23)c1	n	32	n	n
Cc1ccsc1C(=O)N/N=C/c1ccc2c(c1)OCO2	n	36	n	n
CC(=O)c1ccc(N2CCN(S(=O)(=O)c3c(C)[nH]c(C)c3C(=O)N3CCCCC3)CC2)cc1	n	34	n	n
COc1cc(C2Nc3ccccc3NC3=C2C(=O)CC(c2ccc(OC)c(OC)c2)C3)ccc1O (centres undefined)	n	44	n	n
COc1ccccc1[C@@H]1C(c2ccccc2)=NN(c2ccc(Br)cc2)[C@H]1C(=O)N1CCOC1=O	n	n	n	30
O=c1[nH]c(Nc2ccc(F)cc2)cc2ccccc12	n	n	n	n
O=[N+]([O-])c1ccc(C=NNc2ccc(S(=O)(=O)O)cc2)cc1	n	30.7	n	n
O=C1NC(=O)/C(=C/c2ccccc2OCc2ccccc2)S1	x	31.7	n	n
CO[C@@H]1CN(C)C(=O)c2ccc(NS(=O)(=O)c3ccccc3)cc2OC[C@H](C)N(Cc2cccnc2)C[C@H]1C	n	x	x	x
CCOC(CCNC(=O)c1cc2c(=O)[nH]c3ccccc3c2s1)OCC	x	n	n	n
O=c1cc(C(F)(F)F)c2cc3c4c(c2o1)CCCN4CCC3	x	n	n	n
